ChEMBL document CHEMBL3988442, “University of Dundee, Small-Polar-MMV Screening Library” (2021)
Among all 48,000 compounds or so, about 13,000 (27%) showed an effect of 50% or more. This is one part of the list.

Tested on: Wolbachia pipientis
Test: Anti-Wolbachia Cell-Based Screen
Assay type: functional
Parameters: scale not given: in the data most compounds retested in dose-response had high values
Details: 5 µM

Structure (SMILES)	Percent Effect
CN1Cc2ccccc2CC2(CCN(c3ncccn3)CC2)C1=O	-6.777%
CCOC(=O)[C@H]1[C@@H](O)C(=O)N(C)C12CCN(C(=O)CC(C)(C)C)CC2	89.62%
COc1ccccc1OCCN1CCC(N2CCNC2=O)CC1	-7.605%
COc1cccc(Cl)c1C(C(=O)O)N1CCC(O)(c2cccnc2)CC1 (stereo unspecified)	0.4267%
CN(CCN(C)S(=O)(=O)CC1CCOCC1)c1ccccc1	-10.63%
Cc1cc(=O)n(CC(=O)Nc2ccc(Cl)cc2)nc1C	-24.72%
O=C(C1CCSCC1)N1CCC2(CC1)COC(COCC1CC1)C2 (stereo unspecified)	0.4038%
CNc1cccc(C2CCN(C(=O)c3cccnc3)CC2)n1	107.8%
COc1ccc(OCCc2sc(C3(O)CCCNCC3)nc2C)cc1.Cl (stereo unspecified)	2.251%
CC(=O)N(C)C(c1cccc(F)c1)c1ccccn1 (stereo unspecified)	87.32%
CCCc1nnc(SCC(=O)Nc2cc(C(C)(C)C)nn2C)[nH]1	5.759%
O=C(O)C(F)(F)F.O=C(O)C(F)(F)F.O=C(O)C(F)(F)F.c1cnn(C[C@@H]2C[C@@H]3CN(CC4CC4)CC[C@@H]3N2c2nccs2)c1	119.3%
O=C(COCc1nc(-c2ccncc2)no1)N1CCCCCC1	-13.27%
COc1ccc(C(=O)Nc2cccc(C(N)=O)c2)c(OC)n1	132%
Cc1cccc(CC2COCCN(Cc3nccn3C)C2)n1 (stereo unspecified)	119.1%
CCN1CCN(c2ccc(F)cc2C(C)NCc2ccncc2)CC1 (stereo unspecified)	0.6189%
Cc1csc(N2CCN(C(=O)Cc3ccsc3)CC2)n1	4.933%
CC(C)N1CCC(N2CCC(C(=O)N(C)C)CC2)CC1.O=C(O)C(F)(F)F.O=C(O)C(F)(F)F	105.3%
Cn1ccnc1CN1C[C@@H](CN2CCCCC2)[C@@H](CO)C1	-0.1943%
CCN1CCO[C@@H]2CN(S(=O)(=O)c3cccs3)CC[C@@H]2C1.O=C(O)C(F)(F)F	101.9%
COCC(=O)N1CCN(S(=O)(=O)c2ccccc2)[C@@H](C(=O)OC)C1	2.651%
Cc1ncc2c(n1)CN(CC1CCCCO1)CC2 (stereo unspecified)	1.379%
CCS(=O)(=O)N1CCc2ccc(NC(=O)Nc3ccccc3C)cc21	122.8%
CCOC(=O)[C@H]1[C@@H](O)C(=O)N(C)C12CCN(C(=O)OCC)CC2	113.4%

Structure (SMILES)	Percent Effect
N#CC1(C(=O)N2CCN(c3nccs3)CC2)CCCCC1	-10.71%
COCCCN1CCCN(C(C)C(=O)Nc2ccnn2C(C)C)CC1 (stereo unspecified)	-2.846%
Cn1cc(N)c(-c2nnc3n2CCCC3)n1	140.1%
CC(=O)NCC1CCN(c2ccnc3ccc(Br)cc23)CC1	3.515%
CCN1CCN(c2ncnc3c2CCN(C(=O)C2CC2)C3)CC1	-21.72%
CCc1noc(CN(C)C(=O)c2ccnc(OC3CCC3)c2)n1	-5.488%
COc1ccc(CN2CCN(C(C)=O)CC2)cc1SC(F)(F)F	-8.503%
CCc1ccc(CNC[C@H]2C[C@@H](CO)N(C)[C@H]2c2ccccc2F)o1	-16.71%
CC1CCN(C(=O)[C@H]2C[C@@H]3CCN(CC4CCOCC4)C[C@@H]3O2)CC1.O=C(O)C(F)(F)F	-3.152%
CCC(NC(=O)c1cnc(N(C)C)nc1C)c1ccncc1 (stereo unspecified)	-21.92%
CCNC(=O)N(C)C(c1ccccc1)c1ccccn1 (stereo unspecified)	96.55%
CCC(C)NC(=O)NCCC(=O)N1CCN(c2ccccn2)CC1 (stereo unspecified)	129.1%
Cc1ccc(N2C[C@H]3CCC[C@@H](CN4CCOCC4)[C@H]3C2)nn1.O=C(O)C(F)(F)F	7.309%
CC(C)NC(=O)N1Cc2nccn2CC(COc2cccnc2)C1.O=C(O)C(F)(F)F (stereo unspecified)	96.94%
CCOCc1ccc(CNC2=NCCCN2)cc1.I	0.3337%
CC(C)(O)C1CCN(C(=O)Nc2nc(-c3ccccc3)ns2)CC1	6.519%
COc1cc(N(C)Cc2noc(CC(C)C)n2)ncn1	117.3%
COc1ccc(C)cc1C(C(=O)O)N1CCN(Cc2ccccn2)CC1 (stereo unspecified)	-8.065%
COc1ccc(N)c(N2CCN(C(C)=O)CC2)n1	-3.558%
Cc1cc(CN2CCN(C(=O)NCc3nc(C)cs3)CC2)on1	-3.882%
O=C(C1CCOC1)N1CCc2ncnc(NC3CCC3)c2CC1 (stereo unspecified)	-0.188%
COCC(C)(O)CNC(=O)Nc1cccc(OC)c1OC (stereo unspecified)	4.697%
CCN(C)CC(=O)N1CCCC(c2nnc(CN3CCOCC3)n2C)C1 (stereo unspecified)	14.42%
O=C(c1ccc(F)c(F)c1)N1CCCC(Nc2ccc(F)cc2)C1 (stereo unspecified)	-4.983%

Structure (SMILES)	Percent Effect
Cc1c(C(C)NC(=O)Nc2ccc(F)c(F)c2)cnn1C (stereo unspecified)	0.41%
Cc1cc(CSc2nc(=O)ccn2C(C)C)no1	-4.933%
COC[C@@]12CCC[C@@H]1CN(C(=O)N1CCCC1)C2	106.2%
CC(C)(C)c1cnc(CN2CCCS2(=O)=O)o1	-7.665%
Cn1nc(CN2CCOCC2)c2c1CN(C(=O)c1ccc[nH]1)C2	-8.763%
Cc1nnc(SCCNC(=O)CC2CCc3ccccc32)s1 (stereo unspecified)	-7.078%
Cc1ccc(CN2CCOC3(COCCN(C(C)C)C3)C2)s1.O=C(O)C(F)(F)F.O=C(O)C(F)(F)F (stereo unspecified)	-2.418%
CN1CCN(Cc2cn3c(n2)CN(Cc2ccc(F)cc2)CC3)CC1.O=C(O)C(F)(F)F.O=C(O)C(F)(F)F.O=C(O)C(F)(F)F	107.8%
CCCNS(=O)(=O)Cc1ccc(Br)cc1	-14.67%
CN(C)c1nccc(C2CN(c3ccccc3)CCO2)n1 (stereo unspecified)	99.49%
Cn1nc(C#N)c2c1CN(C(=O)c1ccco1)CCC2	-2.9%
CCN(Cc1nc(C2CC2)no1)Cc1ccc(C#N)cc1F	-4.842%
COC(=O)c1sc2nc3c(c(C(F)(F)F)c2c1N)CN(C(C)=O)CC3	5.653%
CS(=O)(=O)N1C[C@H]2CCCN(Cc3cccs3)[C@H]2C1.O=C(O)C(F)(F)F	3.048%
CC(C)Cc1cc(CNC(=O)c2cccc3c2OCC3)no1	-12.78%
CC(C)c1nc(C(=O)N2C[C@H]3CC[C@@H]2CN(C2CCOCC2)C3)cs1	-6.079%
CN(C)c1cc(C(=O)N2CCCC(n3cccn3)C2)ccn1 (stereo unspecified)	-2.177%
COCc1ccccc1C(=O)NS(=O)(=O)CCCC#N	-8.648%
c1cnn(CC2CN(Cc3nnc(C4CC4)o3)CCO2)c1 (stereo unspecified)	144.3%
CN1CCCC(CCCc2cccnc2)(C(N)=O)C1 (stereo unspecified)	112%
O=C(NCCN1CCOCC1)c1cc(Cl)c2c(c1)OCCCO2	12.84%
CC(C)Cc1noc(CN(C)c2ncccn2)n1	119.3%
CC(C)(C)CCN1CCN(c2snc(Cl)c2C#N)CC1	-4.564%
CN1CC(=O)N(c2cccc(F)c2)CC12CCN(Cc1cccnc1)C2.O=C(O)C(F)(F)F.O=C(O)C(F)(F)F.O=C(O)C(F)(F)F (stereo unspecified)	-7.08%

Structure (SMILES)	Percent Effect
COc1ccc(CNC(=O)c2cc3c(nc2O)CCC(C)C3)cc1 (stereo unspecified)	-13.47%
COc1ccc(C)cc1NC(=O)Nc1cnc(N2CCOCC2)nc1	156.3%
Cc1ccc(N2CC[C@H](OCC3CC3)[C@@H]2Cc2cnn(C)c2)nn1	1.399%
COc1ccc(OC)c(CNCCc2cc(F)cc3c2OCOC3)c1	17.88%
N#Cc1cccnc1N1CCCN(C(=O)CCc2cccs2)CC1	-1.405%
Cc1nn(C)c(C)c1C1CCCN1C(=O)c1ccc2c(c1)OCCO2 (stereo unspecified)	107.2%
CCc1noc(CN2CCCN(C(N)=O)CC2)n1	-3.109%
CN(C)C(CNC(=O)c1ncoc1-c1ccccc1)c1ccsc1 (stereo unspecified)	-4.122%
CCC1CN(Cc2nnc(C3CC3)o2)CCC(=O)N1Cc1ccccc1 (stereo unspecified)	1.6%
CN(C)C(=O)CN1C(=O)CO[C@@H]2CN(c3ccccn3)C[C@H]21.O=C(O)C(F)(F)F	-2.034%
Cc1ccc2oc(C(=O)N3CCC(C(=O)N4CCCC4)CC3)cc2n1	-8.823%
CCNc1ccnc(N2Cc3cnn(Cc4ccc(F)cc4)c3C2)n1	-10.41%
CCCNC(=O)N1CCN(Cc2cc(C)no2)CC1	1.77%
CO[C@H]1CCN(S(=O)(=O)c2cccs2)[C@H]1Cc1cccnc1.O=C(O)C(F)(F)F	-2.032%
CCOc1ccc(C(=O)NCc2ccnc(N3CCN(C)CC3)c2)cn1	4.898%
CC(C)N(C)S(=O)(=O)N1CCCC1C(=O)N1CCSCC1 (stereo unspecified)	-16.03%
CCOc1ccc(CN2CCNC(C(=O)NC3CC3)C2)cc1CO (stereo unspecified)	-28.15%
O=C(c1cn2cc(Cl)cnc2n1)N1CCOCC(O)(CN2CCCC2)C1 (stereo unspecified)	-2.711%
CC(C)[C@@H](C)NC(=O)N1CCn2nc(C(=O)NCCN(C)C)cc2C1	-12.94%
Cc1cnc(CNCc2cnc(-c3ccccc3C)s2)cn1	2.85%
O=C(NCCC1CN(C2CCCC2)CCO1)c1c[nH]c(=O)[nH]c1=O (stereo unspecified)	104.1%
CC(NC(=O)N1CCS(=O)(=O)CC1)c1ccc(F)cc1Cl (stereo unspecified)	-12.17%
CC(C)(C)CC(=O)N1CCc2sccc2C1	-0.9665%
O=C(C1CCCC1)N1CC2(CCN(C3COC3)C2)OCc2ccccc21 (stereo unspecified)	114.9%
